# Measured values from the supplement of paper PMC6555819.
# Key:
# Test in all cases: PBM binding z-score (relative to random genomic background probes); higher = stronger binding; sequences stand for … in GC…GCGATTGACAGCGTAGAATGAAGG
# [1] = system: PPARg:RXRa DBDmut IVT, anti-RXR (DBD mutation: RXRa K156A/R161A, NR concentration 270 nM, RXRa partner concentration 90 nM)
# Method in brief: (§1)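 Each nuclear receptor dimer, without ligand, was incubated for 1 h on custom Agilent 4×180K protein-binding microarrays. Binding was detected with antibodies against each partner (one per run), and scanned fluorescence was regression-normalized. The binding z-scores are referenced to random human genomic background probes.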
# [2] = system: PPARg:RXRa IVT, anti-PPARg (NR concentration 270 nM, RXRa partner concentration 90 nM)
# Method in brief: as §1
# [3] = system: PPARg DBDmut:RXRa IVT, anti-PPARg (DBD mutation: PPARg1 K132A/R137A, NR concentration 270 nM, RXRa partner concentration 90 nM)
# Method in brief: as §1
# [4] = system: PPARg DBDmut IVT, anti-PPARg (DBD mutation: PPARg1 K132A/R137A, NR concentration 270 nM)
# Method in brief: as §1
# [5] = system: PPARg homodimer (NR concentration 180 nM)
# Method in brief: as §1
# [6] = system: PXR:RXRa (NR concentration 270 nM, RXRa partner concentration 90 nM)
# Method in brief: as §1
# [7] = system: PXR homodimer (NR concentration 270 nM)
# Method in brief: as §1
# [8] = system: RARa:RXR (NR concentration 270 nM, RXRa partner concentration 90 nM)
# Method in brief: as §1
# [9] = system: RARa homodimer (NR concentration 270 nM)
# Method in brief: as §1
# [10] = system: RARb:RXRa (NR concentration 270 nM, RXRa partner concentration 90 nM)
# Method in brief: as §1
# [11] = system: RARb homodimer (NR concentration 270 nM)
# Method in brief: as §1
# [12] = system: RARg:RXRa (NR concentration 270 nM, RXRa partner concentration 90 nM)
# Method in brief: as §1
# [13] = system: RARg homodimer (NR concentration 270 nM)
# Method in brief: as §1
# [14] = system: RXRa DBDmut IVT, anti-RXR (DBD mutation: RXRa K156A/R161A, NR concentration 90 nM)
# Method in brief: as §1
# [15] = system: RXRa homodimer (NR concentration 180 nM)
# Method in brief: as §1
# [16] = system: THRa:RXRa (NR concentration 90 nM, RXRa partner concentration 90 nM)
# Method in brief: as §1
# [17] = system: THRa homodimer (NR concentration 90 nM)
# Method in brief: as §1
# [18] = system: VDR:RXRa (NR concentration 270 nM, RXRa partner concentration 90 nM)
# Method in brief: as §1
# [19] = system: VDR homodimer (NR concentration 270 nM)
# Method in brief: as §1
Sequence,PBM binding z-score [1],PBM binding z-score [2],PBM binding z-score [3],PBM binding z-score [4],PBM binding z-score [5],PBM binding z-score [6],PBM binding z-score [7],PBM binding z-score [8],PBM binding z-score [9],PBM binding z-score [10],PBM binding z-score [11],PBM binding z-score [12],PBM binding z-score [13],PBM binding z-score [14],PBM binding z-score [15],PBM binding z-score [16],PBM binding z-score [17],PBM binding z-score [18],PBM binding z-score [19]
ACTATTAGTTGACTTAGGGTAACCGATACGACGC,0.838,0.626,1.67,1.36,0.663,0.483,0.517,0.73,0.861,0.582,0.611,0.744,0.754,0.853,0.525,2.77,1.43,0.225,0.184
TCTTGTAGATCAATAGAGGTTAAGAACGTGCGCT,1.69,1.17,0.658,1.03,0.496,1.51,0.111,1.83,0.544,0.956,1.05,0.792,0.716,0.923,1.54,2.33,-0.182,1.27,0.37
CCGACTGGGGCAGAAACGTTACCATACCATCCGG,1.22,0.558,-0.521,-0.904,-0.18,-0.851,-0.758,-0.735,0.0145,-0.053,-0.276,-0.119,-0.0645,-0.654,-0.341,-0.691,-0.735,-0.901,-0.552
ATTACAGGGTCATCGTAGGCCAGAGTACGCACAG,2.45,4.43,2.06,2.49,4.05,5.5,1.66,5.52,1.45,4.45,3.91,5.86,5.41,3.6,6.79,4.86,1.78,5.39,3.83
ACAGTCAGGTGAGTGAAGGTAACTCAGCTGGACG,0.794,0.82,-0.123,-0.515,-0.608,-0.47,-0.728,-0.00233,0.0121,0.775,-0.0774,0.2,0.617,-0.471,0.122,1.63,-0.205,-0.663,-0.58
CGTCAAAGTTCAACTCAGGTAACGTAAAGCACGC,0.639,2.02,0.699,0.924,4.03,5.4,3.74,4.37,1.92,5.15,4.24,5.85,6.43,4.55,5.06,5.03,1.38,4.45,4.21
AGAATGAGGTTATTAAGATCAGCGAATTGCGGTC,3.16,2.5,0.614,0.292,0.609,1,0.607,1.22,0.18,1.27,0.651,1.02,0.64,1.95,1.43,2.07,0.43,2.57,0.913
CGAACGAGGGCATGAGTCGATAGCAAATGCCGAT,2.97,1.89,-0.75,-0.876,0.211,0.0627,-0.737,0.1,-0.456,1.81,0.648,0.901,1.41,1.99,0.869,0.888,-0.267,0.359,0.974
